Data on 53 molecules can be found in PubChem BioAssay AID588342 (National Center for Advancing Translational Sciences (NCATS), 2011).

Molecules are shown by their SMILES. About 25,000 (6.9%) of roughly 360,000 compounds were called active. Roughly 9% stayed inconclusive and do not appear here. This excerpt belongs to a sample that is enriched for actives. Unmarked numbers belong to inactive results. Calls come from the whole dose curve; as a rule, active = well fitted inhibition curve with a large enough effect; inconclusive = small, poorly fitted or top-dose-only effect; inactive = flat fitted curve, though single readings scatter.

Luciferin 4-monooxygenase (Photinus pyralis), sequence (P08659 whole entry, looked up): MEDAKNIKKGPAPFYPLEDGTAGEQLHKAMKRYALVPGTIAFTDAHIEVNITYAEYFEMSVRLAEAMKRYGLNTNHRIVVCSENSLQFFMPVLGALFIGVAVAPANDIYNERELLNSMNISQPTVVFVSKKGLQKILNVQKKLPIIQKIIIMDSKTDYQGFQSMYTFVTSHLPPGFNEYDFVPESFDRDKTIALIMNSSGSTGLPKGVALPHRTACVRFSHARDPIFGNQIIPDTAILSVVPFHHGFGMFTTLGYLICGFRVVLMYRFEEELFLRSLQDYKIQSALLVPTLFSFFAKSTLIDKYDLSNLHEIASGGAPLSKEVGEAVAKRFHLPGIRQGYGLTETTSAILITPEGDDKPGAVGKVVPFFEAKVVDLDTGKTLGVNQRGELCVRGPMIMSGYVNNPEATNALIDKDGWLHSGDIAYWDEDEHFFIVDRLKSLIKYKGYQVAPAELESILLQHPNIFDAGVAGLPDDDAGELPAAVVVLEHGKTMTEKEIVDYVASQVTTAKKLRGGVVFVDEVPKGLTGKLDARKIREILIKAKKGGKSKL

This experiment concerns the target Luciferin 4-monooxygenase (Photinus pyralis) (UniProt P08659). As to the kind of experiment: qHTS profiling assay for firefly luciferase inhibitor/activator using purifed enzyme and Km concentrations of substrates (counterscreen for miR-21 project).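 For activity change, negative = inhibition: plate controls were vehicle for no effect and reference inhibitor for full effect.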 Note: nearly all actives have a fitted effect of over 55% in size. Particulars: purified FLuc, luminescence inhibition; series mostly up to 57.5 µM; activity change, negative = inhibition: at the top concentration. An excerpt:
MLPCN Grant: 1 R21 NS059478-01 (miR-21 grant) Assay Provider: NCGC NCGC Assay Overview: Firefly (Photinus pyralis) luciferase is one of the most commonly used transcriptional reporters for a number of reasons. It is considered one of the more dynamically responsive reporters -that is, responsive to changes in reporter transcription - as it requires no post-translational modifications and is enzymatically active directly after protein synthesis (Wood, 1998). Additionally, the half-life of the luciferase protein is short relative to other reporter-gene products (Wood, 1995). Whereas reporters with long half-lives potentially allow for increased signal due to accumulation of reporter-gene product, once accumulated in the cell, dynamic changes in reporter-gene expression may be difficult to detect(Fan and Wood, 2007; Almond et al., 2004). It has been shown that wild-type P. pyralis luciferase has a half-life of approximately […] hours in mammalian cells (Thompson et al., 1991). Firefly luciferase reporter-gene assays are also generally considered one of the most sensitive assay types (Wood, 1995; Wood, 1998). Although light produced in a bioluminescence reaction is of lower intensity than that produced during fluorescence emission, this is offset by little to no background light inherent to luminescent assays. Thus the luciferase reporter can be expressed at much lower levels than fluorescent proteins while still providing robust signal. # However, it was initially observed, in 1991, by Thompson et al., that compounds that resemble the substrates of firefly luciferase (FLuc) can act as competitive inhibitors of the enzyme, and that these compounds, upon interaction with luciferase in the cell, can actually stabilize the protein and increase its half-life. Accumulated intracellular FLuc protein can be measured as an increase in luminescence signal, upon addition of detection reagents (which contain high concentrations of FLuc substrates) commonly used in high-throughput screening. In cell-based reporter gene assays that use FLuc as the reporter gene to quantitate the potential influence of a given compound against the target biology, this apparent increase in luminescence can mistakenly be interpreted as identification of a compound that is active against the target of interest. This is the case for the miR-21 FLuc reporter gene assay used to identify inhibitors of the miR-21 pathway (PubChem AID 2289) - compounds of interest will inhibit miR-21 biogenesis/expression or activity, and are identified by causing an increase in luminescence, due to increased FLuc translation. However, FLuc inhibitory compounds that stabilize the FLuc protein will give an identical read-out, making it difficult to distinguish compounds that are active against the target from those active against FLuc. Previous profiling work to determine the prevalence of compounds that affect FLuc enzymatic activity (PubChem AID 411) identified that ~3% of the MLSMR library (then at ~72K) inhibited FLuc. […] Since the MLSMR had grown to ~350K compounds, and since it was expected that a significant percentage of compounds found active in the miR-21 FLuc assay would be FLuc inhibitors, the library was screened for activity against FLuc using a biochemical assay of purified FLuc and KM concentrations of FLuc substrates (D-luciferin and ATP).
NCGC Assay Protocol Summary: Reagents: 50mM Tris acetate, pH 7.5; 10mM Mg acetate; 10uM D-luciferin (Sigma #L9504); 10uM ATP; 0.01% Tween-20; 0.05% BSA; 10nM P. pyralis luciferase (Sigma #L9506) Control compounds used were two known firefly luciferase inhibitors (compounds (2) and (5) in Auld et al., 2010), and DMSO. […]
On the technique in general: Quantitative high-throughput screening tests each substance at several concentrations.
For `CC(C)c1ccc(NC(=O)CN(C)S(=O)(=O)c2ccc3c(c2)c(=O)n(C)c(=O)n3C)cc1`, the “activity change, negative = inhibition” value was -17.2%.
For `CCNC(=O)c1cnn(-c2ccccc2)c1-c1ccccc1`, the “activity change, negative = inhibition” value was -2.26%.
The same measure, in the same setting: to `Cc1ccc(S(=O)(=O)N(C)C)cc1NC(=O)CN1c2cccc3cccc(c23)S1(=O)=O` belongs 5.47%; to `COc1cc(Cl)c(C)cc1NC(=O)CCc1nc2cccnc2n1Cc1cccs1`, -15.4%; to `COc1ccc(NC(=O)CSc2nc3ccccc3[nH]2)cc1`, -17.5%.
Turning to `COc1ccc(NC(=O)CN(C)C(=O)c2cc(-c3ccc(C)o3)nc3ccccc23)cc1`, the Potency is 3.38 µM (active).
As for `CC12C(=O)N(c3ccccc3)C(=O)C1C(c1ccccc1)N1CCCN12` (stereo not drawn), the “activity change, negative = inhibition” value is 0.0847%.
For `N#C/C(=C\c1cccc(F)c1)c1nc(-c2cc3c(ccc4ccccc43)oc2=O)cs1`, the “activity change, negative = inhibition” value was -2.19%.
Same read-out and setting: to `CC(=O)c1ccc(NC(=O)C(C)N(C)CC(=O)Nc2ccccc2Cl)cc1` (stereo not drawn) belongs -0.631%; to `O=C(CSc1nc(Nc2ccc(F)c(F)c2)c2ccccc2n1)c1ccc(Cl)cc1`, -3.03%.
Regarding `Cc1cc(Nc2cccc(C(F)(F)F)c2)nc2ccc(NC(=O)c3ccc(=O)[nH]c3)cc12`, the “activity change, negative = inhibition” value was 1.3%.
As for `CCn1c(SCC(=O)Nc2nccs2)nnc1-c1ccncc1`, the “activity change, negative = inhibition” value was -0.256%.
Take `C/C(=N/OC(=O)c1ccc(Br)cc1)c1ccc(C)cc1`: the Potency is 6.75 µM (active).
Regarding `CCCCN(CCCNC(=O)c1cc(Nc2ccccc2OC)nc2ccccc12)c1ccccc1`, the “activity change, negative = inhibition” value was -5.87%.
As to `NC(=O)c1ccsc1NC(=O)COC(=O)COc1ccc(C=O)cc1`, the “activity change, negative = inhibition” value was 6.4%.
On the same count and under the same terms, next, `CC(=O)Nc1ccc(C(=O)Nc2nc(-c3cc(C)n(Cc4ccccc4)c3C)cs2)cc1`: -9.54%; `CCC(=O)N1N=C(c2ccc(OC)cc2)CC1c1cn(-c2ccccc2)nc1-c1cccs1` (stereo not drawn): 0.511%.
Take `Cc1ccc(Cl)cc1NC(=O)c1ccccn1`: the Potency was 16.9 µM (active).
Turning to `Cn1c(=O)n(C)c2cc(S(=O)(=O)Nc3ccc(F)cc3)ccc21`, the “activity change, negative = inhibition” value was 2.5%.
Consider `O=C(Nc1ccccc1C(=O)NCC1CCCO1)c1ccccc1F` (stereo not drawn), for which the “activity change, negative = inhibition” value was -2.21%.
For the molecule `CS(=O)(=O)N1CCc2nc(-c3ccccc3)sc2C1`, the Potency is 9.53 µM (active).
`Oc1ccc(/C=N/Nc2nc(-c3ccccc3F)nc3ccccc23)c(O)c1`: the Potency is 10.7 µM (active).
In the case of `CCC(CC)c1nnc(NC(=O)/C=C/c2ccco2)s1`, the “activity change, negative = inhibition” value was 2.36%.
With `Cc1cc2nc(C)n(CCCNC(=O)Nc3ccccc3)c2cc1C`, the “activity change, negative = inhibition” value was 1.77%.
Still for that read-out and setting: to `CS(=O)(=O)N1CCN(C(=O)Cc2ccccc2)CC1` belongs 3.89%; to `Cc1cc(C)nc(N/N=C/c2ccc([N+](=O)[O-])o2)n1`, -13.7%.
In the case of `O=C(Nc1cccc2ncccc12)c1ccc(-c2ccc(Cl)cc2Cl)o1`, the Potency was 12 µM (active).
For the molecule `Cc1ccc(Nc2nc(CSc3nnc(-c4ccncc4)n3-c3ccccc3C)cs2)cc1`, the Potency is 21.3 µM (active).
For the molecule `CCOc1ccc(-c2ccc(SCC(=O)N3CCOCC3)nn2)cc1`, the Potency is 3.38 µM (active).
As to `C=CCOc1ccc(/C=C2\SC(=S)N(CCC(=O)O)C2=O)cc1`, the Potency was 1.69 µM (active).
On to `Cc1ccc(C2Nc3cccc4cccc(c34)N2)cc1`, for which the Potency was 10.7 µM (active).
Consider `CCOC(=O)c1c(C)[nH]c(C(=O)OCC(=O)c2ccc(OC)cc2OC)c1C`, for which the “activity change, negative = inhibition” value is -8.12%.
On the same count and under the same terms, to `Cc1cc(Cl)c2oc(C(=O)NC(C)c3ccncn3)c(C)c2c1` (stereo not drawn) belongs 2.44%; to `COc1ccc(CC(=O)Nc2sc(Cc3ccccc3)c(C)c2C(N)=O)cc1`, 3.91%.
Consider `CCOC(=O)CN1C(=O)N[C@@H](c2ccc(Br)cc2)C(C(C)=O)=C1C`, for which the “activity change, negative = inhibition” value was -0.544%.
On the same count and under the same terms, next, `COc1ccc(N2CCN(CCNC(=O)c3nnc(Cc4c(F)cccc4Cl)o3)CC2)cc1`: 4.25%.
On the same count and under the same terms, to `Cc1cc(C)c(S(=O)(=O)N2CCC(C(=O)OCc3c(C)noc3C)CC2)c(C)c1` belongs 1.69%; to `CN(CC(=O)NNC(=O)CNC(=O)c1ccccc1Cl)S(=O)(=O)c1ccc(Cl)cc1`, -0.0194%.
Take `Cc1ccc(NC2=C(c3ccc(C(F)(F)F)cc3)C(=O)c3ccccc32)cc1F`: the “activity change, negative = inhibition” value was -4.5%.
Still for that read-out and setting: to `CC(C)(C)c1ccc(S(=O)(=O)N2CCN(C(=O)c3ccc4c(c3)C(=O)N(Cc3ccncc3)C4=O)CC2)cc1` belongs 7.88%.
In the case of `C=CCSc1ccc(S(=O)(=O)N2CCN(C)CC2)cn1`, the “activity change, negative = inhibition” value was 0.976%.
For `CC1=C(C(=O)Nc2ccccc2Cl)C(c2cccs2)n2ncnc2N1` (stereo not drawn), the “activity change, negative = inhibition” value is -6.97%.
On the same count and under the same terms, to `COc1cccc(C(c2c(O)cc(C)n(Cc3ccco3)c2=O)N2CCN(c3ccccc3)CC2)c1` (stereo not drawn) belongs -13.6%.
Same read-out and setting: to `CCCCOc1ccc(C(=O)Nc2cccc(-c3nc4ccccc4o3)c2C)cc1` belongs 0.726%.
In the case of `O=c1c(NCc2cccs2)nccn1-c1ccccc1`, the “activity change, negative = inhibition” value is -13.3%.
For `CC(C)c1c(C(=O)N/N=C/c2ccc(-c3ccccc3)cc2)nnn1-c1nonc1N`, the “activity change, negative = inhibition” value is 0.559%.
Consider `Cc1ccc(NC(=O)CSc2nc3c(c(=O)[nH]2)CN(Cc2ccc4c(c2)OCO4)CC3)cc1C`, for which the “activity change, negative = inhibition” value was -1.68%.
`Cc1nc2c(-c3ccccc3)c(C)[nH]n2c(=O)c1Cl`: the “activity change, negative = inhibition” value is 0.759%.
On to `CC(=O)c1ccc(N2CCN(C(=O)c3ccc(Cl)c(S(=O)(=O)NC4CC4)c3)CC2)c(F)c1`, for which the “activity change, negative = inhibition” value was -5.23%.
Same read-out and setting: next, `COc1ccccc1N=C(C)C1=C(O)COC1=O`: 2.19%.
The same measure, in the same setting: to `Cc1cc(C)nc(Nc2ncn[nH]2)n1` belongs -1.97%; to `COc1ccc(Cl)cc1NC(=O)c1sc2nc3c(cc2c1N)CN(C)CC3`, -1.38%.
For `Cc1ccc(-n2c(SCC(=O)NCc3ccc4c(c3)OCO4)nnc2-c2cccnc2)c(C)c1`, the “activity change, negative = inhibition” value was 5.43%.
